Source: PubChem BioAssay (EPA / NIEHS)
Records with an inconclusive call do not appear. Calls of active or inactive are those of the source. The calls were made as follows, unless noted: active = hit-call score of the fitted dose curve at least 0.9, where 1 is the maximum; inconclusive = response in the unintended direction; inactive = score below 0.9.

Experiments:
[1] = target: Estrogen receptor beta (Homo sapiens) (UniProt Q92731); test: OT_ER_ERbERb_1440: Odyssey Thera (OT) 24-hour HEK293T Protein-Complementation Assay for Estrogen Receptor-beta/-beta Homodimer (AID 2283380);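 also: fluorescence gain from ER beta LBD homodimer complementation read by laser scanning cytometry; scored as signal increase over DMSO baseline for both agonists and antagonists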
Summary of the method: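 Fluorescence increase, nuclear for agonists or whole-cell for antagonists, relative to DMSO vehicle, quantified by laser scanning cytometer after fixation and Draq5 staining. Readout from 24 h treatment of HEK293T cells carrying complementation-paired ER beta LBD (aa 310-547).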

[2] = target: Bile acid receptor (Homo sapiens) (UniProt Q96RI1); test: OT_FXR_FXRSRC1_0480: Odyssey Thera (OT) 8-hour HEK293T Protein-Complementation Assay for Farnesoid X receptor/SRC-1 Co-activator (AID 2283383)
Summary of the method: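 Readings were taken 8 h after dosing HEK293T cells in a split-reporter complementation format pairing FXR with SRC-1. Increased fluorescence relative to DMSO-treated wells defined activity.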

[3] = target: Bile acid receptor (Homo sapiens) (UniProt Q96RI1); test: OT_FXR_FXRSRC1_1440: Odyssey Thera (OT) 24-hour HEK293T Protein-Complementation Assay for Farnesoid X receptor/SRC-1 Co-activator (AID 2283384)
Summary of the method: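 Single endpoint, analysed for increased fluorescence against DMSO controls. HEK293T cells carrying FXR and SRC-1 linked to complementary reporter halves were exposed to chemicals for 24 h before reading.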

[4] = target: Retinoic acid receptor RXR-alpha (Homo sapiens) (UniProt P19793); test: OT_NURR1_NURR1RXRa_0480: Odyssey Thera (OT) 8-hour HEK293T Protein Complementation Assay for Nurr1/retinoid X receptor (RXR) (AID 2283385)
Summary of the method: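 Gain in fluorescent complementation signal over DMSO, measured 8 hours after chemical dosing of human kidney HEK293T cells, indicated enhanced Nurr1–RXRα association.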

[5] = target: Retinoic acid receptor RXR-alpha (Homo sapiens) (UniProt P19793); test: OT_NURR1_NURR1RXRa_1440: Odyssey Thera (OT) 24-hour HEK293T Protein Complementation Assay for Nurr1/retinoid X receptor (RXR) (AID 2283386)
Summary of the method: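 Cell-based binding reporter: HEK293T cells, 24 h exposure, fluorescence-detected fragment complementation, DMSO as baseline.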

[6] = target: Peroxisome proliferator-activated receptor gamma (Homo sapiens) (UniProt P37231); test: OT_PPARg_PPARgSRC1_0480: Odyssey Thera (OT) 8-hour Protein-Complementation Assay for Peroxisome Proliferator-activated Receptor Gamma / SRC-1 Co-activator (AID 2283387);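 also: nuclear to cytoplasmic split Venus YFP fluorescence ratio reporting PPARg SRC-1 interaction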
Summary of the method: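 Read-out: 488 nm N/C fluorescence ratio from complemented Venus YFP fragments, ≥350 cells per image, gain-of-signal fitted against DMSO baseline. Fusions of PPARg/SRC-1 with IFP1/IFP2 expressed transiently in HEK293T; compounds applied 8 h.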

[7] = target: Peroxisome proliferator-activated receptor gamma (Homo sapiens) (UniProt P37231); test: OT_PPARg_PPARgSRC1_1440: Odyssey Thera (OT) 24-hour Protein-Complementation Assay for Peroxisome Proliferator-activated Receptor Gamma/ SRC-1 Co-activator (AID 2283388);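 also: nuclear to cytoplasmic ratio of reconstituted Venus YFP fluorescence in fixed imaged cells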
Summary of the method: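 Transient HEK293T, YFP fragments 1-158/159-239 (mutant IFP1/IFP2) fused to PPARg/SRC-1; 24 h dosing; fix 4% formaldehyde, Draq5; Opera imaging 488/635 nm; N/C ratio, gain vs DMSO.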

[8] = CEETOX_H295R_11DCORT: CeeTox H295R High-throughput Steroidogenesis Assay for 11-Deoxycortisol (11DCORT) (AID 2283432; active = hit-call score of the fitted dose curve at least 0.9, where 1 is the maximum; inactive = score below 0.9;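 as to AC50: 11-deoxycortisol secreted into the medium measured by LC-MS/MS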); settings: actives raise or lower the signal
Summary of the method: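 H295R cells; 10 uM forskolin prestim 48 h; compound in 0.1% DMSO 48 h; media extracted with MTBE; 11-deoxycortisol by LC-MS/MS, 7-point standard curve; gain/loss vs DMSO baseline; viability by MTT in same wells.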

[9] = CEETOX_H295R_OHPREG: CeeTox H295R High-throughput Steroidogenesis Assay for OH-Pregnenolone (OHPREG) (AID 2283434; active = hit-call score of the fitted dose curve at least 0.9, where 1 is the maximum; inactive = score below 0.9); settings: actives raise or lower the signal
Summary of the method: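 Secreted 17alpha-hydroxypregnenolone measured by HPLC-MS/MS after liquid-liquid extraction. Human adrenal H295R cells received 48 h forskolin (10 uM) stimulation before 48 h chemical exposure at 0.1% final DMSO; MTT viability in same wells; bidirectional fit against DMSO.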

[10] = CEETOX_H295R_OHPROG: CeeTox H295R High-throughput Steroidogenesis Assay for OH-Progesterone (OHPROG) (AID 2283435; active = hit-call score of the fitted dose curve at least 0.9, where 1 is the maximum; inactive = score below 0.9;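 as to AC50: 17alpha-hydroxyprogesterone secreted into medium measured by HPLC-MS/MS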); settings: actives raise or lower the signal
Summary of the method: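 Human adrenocortical H295R cells, passage 10 or lower, were treated with chemical for 48 h after forskolin priming, and hormone output in the medium was quantified by LC-MS/MS.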

[11] = CEETOX_H295R_CORTIC: CeeTox H295R High-throughput Steroidogenesis Assay for Corticosterone (CORTIC) (AID 2283437; active = hit-call score of the fitted dose curve at least 0.9, where 1 is the maximum; inactive = score below 0.9); settings: actives raise or lower the signal
Summary of the method: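 Medium corticosterone was quantified by tandem mass spectrometry following 48 hours of chemical exposure (0.1% DMSO) in human H295R cells previously stimulated 48 hours with 10 uM forskolin. Viability checked by MTT; chemicals diluted and retested when viability fell below 70%.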

[12] = CEETOX_H295R_CORTISOL: CeeTox H295R High-throughput Steroidogenesis Assay for Cortisol (AID 2283438; active = hit-call score of the fitted dose curve at least 0.9, where 1 is the maximum; inactive = score below 0.9;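 also: cortisol secreted into medium quantified by LC-MS/MS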); settings: actives raise or lower the signal
Summary of the method: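 Steroidogenesis in H295R, per modified OECD 456: 48 h forskolin (10 uM), then 48 h exposure, 0.1% DMSO. Cortisol by extraction and tandem MS; viability by MTT (570/650 nm); cytotoxic chemicals diluted and re-tested.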

[13] = CEETOX_H295R_DOC: CeeTox H295R High-throughput Steroidogenesis Assay for DOC (AID 2283439; active = hit-call score of the fitted dose curve at least 0.9, where 1 is the maximum; inactive = score below 0.9); settings: actives raise or lower the signal
Summary of the method: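 H295R, fsk 10 uM ×48 h pre, cmpd ×48 h (0.1% DMSO). Media → MTBE extr. → LC-MS/MS, DOC. Bidirectional fit vs DMSO; MTT viability same wells, re-test diluted if <70%.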

[14] = CEETOX_H295R_PROG: CeeTox H295R High-throughput Steroidogenesis Assay for Progesterone (PROG) (AID 2283442; active = hit-call score of the fitted dose curve at least 0.9, where 1 is the maximum; inactive = score below 0.9;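 as to AC50: human H295R adrenal cells primed with 10 µM forskolin before dosing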); settings: actives raise or lower the signal
Summary of the method: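 Adrenal H295R line, forskolin-stimulated (10 uM, 48 h) before dosing. 48 h exposure, 0.1% DMSO vehicle. Secreted progesterone by reverse-phase HPLC with ESI+ MS/MS quantification; DMSO-normalised bidirectional curve fit.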

[15] = CEETOX_H295R_ANDR: CeeTox H295R High-throughput Steroidogenesis Assay for Androstenedione (ANDR) (AID 2283436; active = hit-call score of the fitted dose curve at least 0.9, where 1 is the maximum; inactive = score below 0.9); settings: actives raise or lower the signal
Summary of the method: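 Medium from 48 h chemical-treated H295R adrenal cells was extracted with MTBE and androstenedione measured by LC-MS/MS. Activity was fit in both directions relative to DMSO. Cytotoxic concentrations were re-tested after dilution until MTT viability reached ≥70%.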

[16] = CEETOX_H295R_ESTRADIOL: CeeTox H295R High-throughput Steroidogenesis Assay for Estradiol (AID 2283440; active = hit-call score of the fitted dose curve at least 0.9, where 1 is the maximum; inactive = score below 0.9;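 also: estradiol secreted into medium quantified by LC-MS/MS after dansyl derivatisation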); settings: actives raise or lower the signal
Summary of the method: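 Following OECD 456 with minor changes, H295R cells received 10 uM forskolin for 48 h and then test chemical for 48 h. Hormone output was read by HPLC-MS/MS, with cytotoxic concentrations diluted until MTT viability reached ≥70%.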

[17] = CEETOX_H295R_ESTRONE: CeeTox H295R High-throughput Steroidogenesis Assay for Estrone (AID 2283441; active = hit-call score of the fitted dose curve at least 0.9, where 1 is the maximum; inactive = score below 0.9;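 also: estrone secreted into medium measured by LC-MS/MS after dansyl derivatization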); settings: actives raise or lower the signal
Summary of the method: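 Forskolin-stimulated H295R cells are treated 48 h with chemical, and estrone in the medium is measured by LC-MS/MS. Activity is fitted in both directions relative to DMSO controls, with chemicals diluted until MTT viability reaches at least 70%.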

[18] = target: Estrogen receptor (Homo sapiens) (UniProt P03372); test: OT_ERa_GFPERaERE_0480: Odyssey Thera (OT) 8-hour HeLa Transcription Induction Assay for Estrogen Receptor (AID 2283381; active = hit-call score of the fitted dose curve at least 0.9, where 1 is the maximum; inactive = score below 0.9)
Summary of the method: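 An 8 h HeLa transcription-induction format with a GFP reporter under ERE control, read by fluorescence microscopy; single endpoint fitted positively with DMSO as baseline.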

[19] = target: Estrogen receptor (Homo sapiens) (UniProt P03372); test: OT_ERa_GFPERaERE_0120: Odyssey Thera (OT) 2-hour HeLa Transcription Induction Assay for Estrogen Receptor (AID 2283382)
Summary of the method: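 Two-hour compound treatment of HeLa cells preceded microscopy imaging of an inducible fluorescent reporter. Image-based quantification gave one endpoint, analysed for signal increase relative to DMSO controls.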

Measured: AC50

Retinoic acid receptor RXR-alpha (Homo sapiens), sequence (P19793 whole entry, looked up, the tested form may be a part): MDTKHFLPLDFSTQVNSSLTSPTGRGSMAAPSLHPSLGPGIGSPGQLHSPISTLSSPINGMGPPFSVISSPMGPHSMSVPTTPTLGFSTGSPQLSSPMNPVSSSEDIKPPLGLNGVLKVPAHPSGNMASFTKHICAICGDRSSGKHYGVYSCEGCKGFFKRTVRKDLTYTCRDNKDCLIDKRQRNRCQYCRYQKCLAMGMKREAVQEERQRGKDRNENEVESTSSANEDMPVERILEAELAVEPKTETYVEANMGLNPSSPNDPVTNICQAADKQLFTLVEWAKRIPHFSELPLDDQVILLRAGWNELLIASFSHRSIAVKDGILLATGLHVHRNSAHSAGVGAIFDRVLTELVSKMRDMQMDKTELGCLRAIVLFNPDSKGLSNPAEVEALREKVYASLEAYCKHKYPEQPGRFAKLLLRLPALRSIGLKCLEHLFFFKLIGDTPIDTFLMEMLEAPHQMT
Estrogen receptor (Homo sapiens), sequence (P03372 whole entry, looked up): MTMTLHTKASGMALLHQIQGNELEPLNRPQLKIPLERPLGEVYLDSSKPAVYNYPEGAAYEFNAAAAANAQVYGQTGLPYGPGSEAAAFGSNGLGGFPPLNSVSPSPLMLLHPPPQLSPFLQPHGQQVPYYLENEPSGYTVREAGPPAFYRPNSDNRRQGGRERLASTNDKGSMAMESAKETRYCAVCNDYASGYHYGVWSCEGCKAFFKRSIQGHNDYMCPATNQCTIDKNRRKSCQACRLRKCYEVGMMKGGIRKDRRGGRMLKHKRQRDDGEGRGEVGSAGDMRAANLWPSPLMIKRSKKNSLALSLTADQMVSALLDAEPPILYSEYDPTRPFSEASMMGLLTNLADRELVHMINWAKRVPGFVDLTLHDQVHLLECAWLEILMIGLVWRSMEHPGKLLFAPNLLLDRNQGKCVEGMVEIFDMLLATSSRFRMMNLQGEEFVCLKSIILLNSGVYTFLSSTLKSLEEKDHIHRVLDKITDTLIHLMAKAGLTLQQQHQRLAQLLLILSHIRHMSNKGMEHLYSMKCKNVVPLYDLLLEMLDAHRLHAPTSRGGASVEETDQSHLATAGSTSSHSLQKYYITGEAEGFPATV
Bile acid receptor (Homo sapiens), sequence (Q96RI1 whole entry, looked up): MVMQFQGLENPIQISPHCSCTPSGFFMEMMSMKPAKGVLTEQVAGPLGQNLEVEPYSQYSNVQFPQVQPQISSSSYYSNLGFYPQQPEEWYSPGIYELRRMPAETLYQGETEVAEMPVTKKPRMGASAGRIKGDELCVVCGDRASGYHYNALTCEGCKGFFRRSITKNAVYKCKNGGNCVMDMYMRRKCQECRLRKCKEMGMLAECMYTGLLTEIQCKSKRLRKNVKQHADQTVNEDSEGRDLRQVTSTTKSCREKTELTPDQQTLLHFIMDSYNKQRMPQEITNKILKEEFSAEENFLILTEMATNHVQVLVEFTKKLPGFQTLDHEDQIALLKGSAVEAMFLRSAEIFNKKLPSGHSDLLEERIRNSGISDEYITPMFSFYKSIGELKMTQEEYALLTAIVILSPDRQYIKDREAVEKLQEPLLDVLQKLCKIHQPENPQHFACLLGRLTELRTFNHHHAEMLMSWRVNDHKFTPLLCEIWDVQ
Peroxisome proliferator-activated receptor gamma (Homo sapiens), sequence (P37231 whole entry, looked up, the tested form may be a part): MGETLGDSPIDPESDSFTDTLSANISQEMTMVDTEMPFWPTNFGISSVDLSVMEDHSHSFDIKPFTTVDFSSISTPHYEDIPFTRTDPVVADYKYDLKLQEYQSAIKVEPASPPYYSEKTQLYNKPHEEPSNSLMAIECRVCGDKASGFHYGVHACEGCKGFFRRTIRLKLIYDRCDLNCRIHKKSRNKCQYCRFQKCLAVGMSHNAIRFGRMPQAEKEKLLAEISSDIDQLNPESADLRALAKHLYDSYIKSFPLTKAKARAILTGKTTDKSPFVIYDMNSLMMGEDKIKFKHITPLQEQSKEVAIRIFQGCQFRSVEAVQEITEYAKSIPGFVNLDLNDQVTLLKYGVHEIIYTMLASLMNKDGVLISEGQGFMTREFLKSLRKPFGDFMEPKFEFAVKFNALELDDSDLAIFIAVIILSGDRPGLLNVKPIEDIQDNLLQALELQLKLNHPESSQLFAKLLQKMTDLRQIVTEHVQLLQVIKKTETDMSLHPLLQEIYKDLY
Estrogen receptor beta (Homo sapiens), sequence (Q92731 whole entry, looked up, the tested form may be a part): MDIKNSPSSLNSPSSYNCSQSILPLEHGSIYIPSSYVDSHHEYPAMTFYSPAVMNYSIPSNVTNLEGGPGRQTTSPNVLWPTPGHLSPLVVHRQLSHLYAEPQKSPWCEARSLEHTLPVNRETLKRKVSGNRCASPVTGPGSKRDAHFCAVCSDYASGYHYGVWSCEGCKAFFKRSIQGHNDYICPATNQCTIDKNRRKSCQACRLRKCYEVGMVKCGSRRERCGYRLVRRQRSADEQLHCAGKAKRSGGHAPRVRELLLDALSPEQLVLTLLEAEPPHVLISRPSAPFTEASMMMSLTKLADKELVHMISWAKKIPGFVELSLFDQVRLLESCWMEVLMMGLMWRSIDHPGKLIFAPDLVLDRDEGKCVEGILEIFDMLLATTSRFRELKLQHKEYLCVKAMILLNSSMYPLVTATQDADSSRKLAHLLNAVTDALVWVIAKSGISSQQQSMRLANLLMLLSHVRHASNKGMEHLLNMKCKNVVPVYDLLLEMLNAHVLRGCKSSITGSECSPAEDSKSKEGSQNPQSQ

CCC(=O)/C=C/C1C(C)=CCCC1(C)C (stereo not given)
active: [2] 50 µM | [3] 82.5 µM | [4] 78.4 µM
inactive: [1] | [5] | [6] | [7]

C=CC(C)(O)CCC=C(C)CCC=C(C)C (stereo not given)
active: [2] 59.4 µM
inactive: [1] | [4] | [7]

CCCCC[Si](OCC)(OCC)OCC
inactive: [1] | [4] | [6] | [7]

CCCCCC(CO)CCC (stereo not given)
inactive: [1] | [4] | [5] | [6] | [7]

OC1OC[C@@H](O)[C@H](O)[C@H]1O (stereo not given in full)
inactive: [1] | [4] | [5] | [6] | [7]

CC1=CC(=O)NS(=O)(=O)O1
inactive: [1] | [4] | [6] | [7]

CC(C)=CCC[C@](C)(O)[C@@H]1CC=C(C)CC1
inactive: [1] | [4] | [5] | [6] | [7]

O=C(Oc1ccccc1)c1ccc(O)cc1
inactive: [6] | [7]
active: [1] 4.86 µM

O=C(O)CCCCCCCC(=O)O
inactive: [1] | [5] | [6] | [7]

O=C(Cl)c1cccc(C(=O)Cl)c1
inactive: [1] | [4] | [6] | [7]

CC(C)CCCCCCCOC(=O)c1ccc(C(=O)OCCCCCCCC(C)C)c(C(=O)OCCCCCCCC(C)C)c1
inactive: [1] | [4] | [6] | [7]

C[Si](O[Si](C)(C)C)O[Si](C)(C)C
inactive: [1] | [4] | [6] | [7]

C=CCOc1nc(OCC=C)nc(OCC=C)n1
active: [1] 25.5 µM | [8] 25.9 µM | [9] 38.6 µM | [11] 31.7 µM | [12] 29.3 µM | [14] 50 µM
inactive: [4] | [6] | [7] | [10] | [13]

CC(C)=CCCC(C)=CCCC(C)=CCO
active: [1] 12.8 µM | [9] 28.1 µM | [10] 31.5 µM
inactive: [4] | [6] | [7]

NCCNCCN
inactive: [1] | [6] | [7]

CCCCCCCCCCCCCCCCCC(=O)OCC(CC)CCCC (stereo not given)
inactive: [1] | [4] | [6] | [7]

C=O
inactive: [1] | [4] | [6] | [7]

O=c1cc(-c2ccccc2)oc2cc(O)cc(O)c12
active: [1] 11 µM | [10] 16.6 µM | [11] 5.66 µM | [13] 12.2 µM | [14] 16.1 µM
inactive: [4] | [6] | [7] | [8] | [9] | [15] | [12]

CC1(C)[C@@H]2CC[C@@]1(C)[C@H](O)C2
inactive: [1] | [4] | [5]

CC1(C)C(=O)N(Br)C(=O)N1Cl
inactive: [1] | [6] | [7]

CCN(CC)c1ccc(C(=C2C=CC(=[N+](CC)CC)C=C2)c2ccc(S(=O)(=O)O)cc2S(=O)(=O)[O-])cc1
inactive: [1] | [6] | [7]

CCCCCCCCCCCCCCCC(=O)O
inactive: [1] | [4] | [6] | [7]

O=C1C(c2[nH]c3ccc(S(=O)(=O)O)cc3c2O)=Nc2ccc(S(=O)(=O)O)cc21
inactive: [1] | [4] | [5] | [6] | [7]

C=CC[N+](C)(C)CC=C
inactive: [1] | [4] | [6] | [7]

c1ccc2[nH]ccc2c1
inactive: [1] | [4] | [6] | [7]

CCCCCOC(=O)CCC
inactive: [1] | [4] | [6] | [7]

Cc1ccc(C(C)C)cc1O
inactive: [1] | [6] | [7]

O=C[C@@H](O)[C@H](O)[C@H](O)CO
inactive: [1] | [4] | [6] | [7]

COc1ccc(O)cc1
inactive: [1] | [6] | [7]

CCCCC(CC)COC(=O)/C=C\C(=O)OCC(CC)CCCC (stereo not given)
active: [4] 7.85 µM | [5] 50 µM
inactive: [1] | [6] | [7]

CCCCCCCCCCCCCOS(=O)(=O)O
active: [4] 78.4 µM
inactive: [1] | [6] | [7]

O=C(O)Cc1cccc2ccccc12
inactive: [6] | [7]

C=CC(C)(C)O
inactive: [8] | [9] | [10] | [15] | [11] | [12] | [13] | [16] | [17] | [14]

CC(=O)C=CC1=C(C)CCCC1(C)C
active: [4] 50 µM
inactive: [18] | [19] | [2] | [6] | [7]

O=C1NC(=O)c2ccccc21
inactive: [2] | [3] | [4] | [6] | [7]

Cc1ccc2n[nH]nc2c1
inactive: [8] | [9] | [10] | [11] | [12] | [13] | [16] | [17] | [14]

CC(C)C[C@H]1C(=O)N2CCC[C@H]2[C@]2(O)O[C@](NC(=O)[C@@H]3C=C4c5cccc6[nH]c(Br)c(c56)C[C@H]4N(C)C3)(C(C)C)C(=O)N12
inactive: [6] | [7]

CCCC1CCC(=O)O1 (stereo not given)
inactive: [4] | [6] | [7]

Cc1cccc(C)c1C
inactive: [8] | [9] | [10] | [11] | [12] | [13] | [14]

CC(C)(C)C(=O)c1ccccc1
inactive: [18] | [19] | [4] | [5]
